Only some compounds are listed: those with a hit (about 1.5% of all), similar ones and a draw of the others.
GLD-1 TGE inh: GLD-1/TGE RNA complex disruptors, primary screen, biochemical, fluorescence polarization; Female germline-specific tumor suppressor gld-1 (Caenorhabditis elegans), Q17339; purified GLD-1 + fluorescein TGE RNA; inhibition, % at 5.96 µM; 320,000 tested, 0.44% active; AID 2280, 2010;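 active = percent inhibition above a per-plate cutoff, the plate mean of test compounds plus 3 SD, cut at about 30% in these data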;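 note: 0% = DMSO wells with GLD-1 and probe and 100% = wells lacking GLD-1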
Target sequence (Q17339 whole entry, looked up): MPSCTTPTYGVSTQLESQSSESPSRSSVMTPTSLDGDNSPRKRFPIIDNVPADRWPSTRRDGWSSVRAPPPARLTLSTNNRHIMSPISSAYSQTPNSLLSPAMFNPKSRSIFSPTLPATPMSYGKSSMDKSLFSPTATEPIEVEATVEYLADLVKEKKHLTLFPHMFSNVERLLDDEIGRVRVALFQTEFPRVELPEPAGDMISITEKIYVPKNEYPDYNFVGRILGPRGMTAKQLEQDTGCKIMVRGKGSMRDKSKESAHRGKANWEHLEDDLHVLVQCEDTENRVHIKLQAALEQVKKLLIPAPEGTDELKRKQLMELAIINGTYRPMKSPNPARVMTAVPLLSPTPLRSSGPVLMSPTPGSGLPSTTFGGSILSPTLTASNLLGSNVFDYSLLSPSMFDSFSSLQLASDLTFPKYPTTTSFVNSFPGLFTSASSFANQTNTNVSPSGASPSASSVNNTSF
MEX-5 binding: MEX-5 zinc finger RNA-binding disruptors – biochemical, C. elegans, fluorescence polarization, MLPCN library, primary screen; Zinc finger protein mex-5 (Caenorhabditis elegans), Q9XUB2; MEX-5/FITC-TCR2 RNA binding; stronger effect = lower value; activity score (negative = inhibition of binding), % at 10 µM; 300,000 tested, 0.38% active; AID 1832, 2009;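 active = inhibition past about -25% in most replicates, and total fluorescence under double the plate's negative control median, limit read from the data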;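 note: 0% = DMSO and -100% = 5 µM competing unlabeled TCR2 RNA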
MCL1-BIM inh: inhibitors of MCL1 binding to BIM-BH3, primary screen, biochemical, fluorescence polarization. Induced myeloid leukemia cell differentiation protein Mcl-1 (Homo sapiens), Q07820. GST-MCL1 / FITC-Bim-BH3 fluorescence polarization. inhibition, % at 10.9 µM. 320,000 tested, 0.68% active. AID 2057, 2009;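 active = inhibition above the mean inhibition of all tested compounds plus 3 SD, set per campaign, cut at about 40% in these data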;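 note: 0% = DMSO wells and 100% = unlabeled Bim-BH3 peptide control; higher means more loss of mP so more displacement of Bim peptide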
EBV gp42 block: Epstein-Barr virus gp42 inhibitors, primary screen, biochemical, uHTS, fluorescence polarization | Glycoprotein 42 (Epstein-Barr virus (strain AG876)), Q1HVG2 | Fluorescence polarization binding assay, mP read-out | inhibition, % (tested at 21.74 µM) | 220,000 tested, 0.42% active; in the data active = inhibition above about 50%
E coli Lon inh: inhibitors of E. coli Lon protease, primary screen, biochemical, fluorescence polarization; P0A9M0; purified E. coli Lon protease; inhibition, % at 7.94 µM; 360,000 tested, 0.42% active; AID 602123, 2011; in the data active = inhibition above about 13%, passing the limit was not always enough;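 note: 0% = enzyme with probe and DMSO and 100% = no enzyme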
Bcl-xL primary: inhibitors of human Bcl-xL, primary screen, biochemical, fluorescence polarization, HTS; Bcl-2-like protein 1 (Homo sapiens), Q07817; 320,000 tested, 0.7% active; GST-Bcl-xL / FITC-Bim BH3 peptide fluorescence polarization; inhibition, % at 10.9 µM;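 active = inhibition above the mean of all tested compounds plus 3 SD, cutoff set per campaign, cut at about 30% in these data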;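 note: 0% = DMSO wells and 100% = unlabeled Bim-BH3 peptide competitor; inhibitors lower millipolarization by displacing the labeled peptide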
An asterisk follows results filed as active.

How did OC1CCCN(Cc2ccc3ccc4cccc5ccc2c3c45)C1 (stereo not given) do in these assays?
GLD-1 TGE inh: 5.3; MEX-5 binding: 0.4; MCL1-BIM inh: 8.3; EBV gp42 block: -15.8; E coli Lon inh: 1.2; Bcl-xL primary: 1.8

Results for CN(C)CCn1c(=O)n(Cc2ccccc2)c(=O)c2c3c(sc21)CCCCC3 ?
GLD-1 TGE inh: 2.9; MEX-5 binding: 0.0; MCL1-BIM inh: 10.6; E coli Lon inh: -1.4; Bcl-xL primary: 6.6

What do the screens show for `Cc1ccccc1NC(=O)CN1C(=O)NC2(CCc3ccccc32)C1=O` (stereo not given)?
GLD-1 TGE inh: -1.1; MCL1-BIM inh: 5.0; E coli Lon inh: 7.1; Bcl-xL primary: 4.1

Results for C#CCn1cc(C=C2C(=O)c3ccccc3C2=O)c2ccccc21 ?
MEX-5 binding: -2.2; EBV gp42 block: 94.7*; E coli Lon inh: -15.7

Results for Fc1ccc(Nc2cccc3nccnc23)cc1 ?
GLD-1 TGE inh: 10.4; MEX-5 binding: 0.0; MCL1-BIM inh: 8.7; EBV gp42 block: -10.1; E coli Lon inh: -4.4; Bcl-xL primary: 2.9

Results for CN1CCCc2cc(C=O)ccc21 ?
GLD-1 TGE inh: 4.0; MEX-5 binding: -6.3; MCL1-BIM inh: 29.7; EBV gp42 block: -5.9; E coli Lon inh: 0.4; Bcl-xL primary: 30.9*

What do the screens show for `COC(=O)C1C(O)CCC2CN3CCc4c([nH]c5ccccc45)C3CC21` (stereo not given)?
GLD-1 TGE inh: 16.1; MEX-5 binding: -15.1; MCL1-BIM inh: 42.3*; EBV gp42 block: 16.4; E coli Lon inh: 1.1; Bcl-xL primary: 37.0*

What do the screens show for `O=C(Cc1ccc(F)cc1)NCCc1cnc[nH]1`?
GLD-1 TGE inh: -11.1; MEX-5 binding: 1.0; MCL1-BIM inh: 2.0; E coli Lon inh: -9.6; Bcl-xL primary: -0.2

How did CSCC(C)N1CCC(N2CCC(C(=O)NCc3ccccn3)CC2)CC1 (stereo not given) do in these assays?
GLD-1 TGE inh: 17.6; MEX-5 binding: inconclusive; MCL1-BIM inh: 40.2*; E coli Lon inh: -11.5; Bcl-xL primary: 33.0*

What do the screens show for `CC(C)n1c(SCC(=O)NCc2ccco2)nc2c1c(=O)n(C)c(=O)n2C`?
GLD-1 TGE inh: -2.0; MEX-5 binding: 0.2; MCL1-BIM inh: 2.3; EBV gp42 block: -10.8; E coli Lon inh: -11.0; Bcl-xL primary: -0.2

Results for COc1ccc(/C=c2\sc3nc(=O)c(C)nn3c2=O)c(OC)c1 ?
GLD-1 TGE inh: -5.1; MEX-5 binding: -40.1*; MCL1-BIM inh: -22.3; EBV gp42 block: -135.9; E coli Lon inh: -3.0; Bcl-xL primary: -13.7

How did CCN1/C(=C/c2ccc3cccc(C)c3[n+]2CC)Sc2ccccc21 do in these assays?
GLD-1 TGE inh: 47.1*; MEX-5 binding: inconclusive; MCL1-BIM inh: -37.0; EBV gp42 block: -76.7; E coli Lon inh: -140.5; Bcl-xL primary: -21.7

What do the screens show for `Cc1cccc(OCc2n[nH]c(=S)n2Cc2ccccc2)c1`?
GLD-1 TGE inh: 5.2; MEX-5 binding: 0.9; MCL1-BIM inh: -22.6; EBV gp42 block: 2.6; E coli Lon inh: -9.7; Bcl-xL primary: -12.3

Results for C=CCOc1ccc(C2C(C(=O)c3ccco3)=C(O)C(=O)N2c2nnc(C)s2)cc1 (stereo not given) ?
GLD-1 TGE inh: 21.4; MEX-5 binding: -6.8; MCL1-BIM inh: 26.8; EBV gp42 block: 42.9; E coli Lon inh: -0.1; Bcl-xL primary: 33.3*

Results for Nc1c(N2CCCC2)cc(Cl)c2nonc12 ?
GLD-1 TGE inh: 4.8; MEX-5 binding: -1.5; MCL1-BIM inh: 34.2; EBV gp42 block: 11.1; E coli Lon inh: 4.0; Bcl-xL primary: 50.1*

How did COc1cccc(/C=N/NC(=O)c2ccc(N3CCCC3=O)cc2)c1 do in these assays?
GLD-1 TGE inh: -1.4; MEX-5 binding: 0.3; MCL1-BIM inh: -4.7; E coli Lon inh: 5.3; Bcl-xL primary: 0.5

What do the screens show for `O=c1cc(-c2ccc(O)c(O)c2)oc2cc(O)cc(O)c12`?
GLD-1 TGE inh: 5.1; MEX-5 binding: -32.8*; MCL1-BIM inh: 38.4; EBV gp42 block: 8.0; E coli Lon inh: -4.7; Bcl-xL primary: 13.2

From PubChem BioAssay
